Results taken from the supplement of paper PMC12645437, “Orthogonal IMiD-Degron Pairs Induce Selective Protein Degradation in Cells” (ACS Chemical Biology, 2025).
Over roughly 8,300 sequences, “log2 fold change of degron read counts, EGFP-low vs EGFP+ sorted cells (limma voom), compound-induced degradation” has its median near -1.1; the highest 2% begin near 3.2. The entries come from a sample that favours the highest values as a whole.

Target: T1, CRBN, Q96SW2
T1 chain: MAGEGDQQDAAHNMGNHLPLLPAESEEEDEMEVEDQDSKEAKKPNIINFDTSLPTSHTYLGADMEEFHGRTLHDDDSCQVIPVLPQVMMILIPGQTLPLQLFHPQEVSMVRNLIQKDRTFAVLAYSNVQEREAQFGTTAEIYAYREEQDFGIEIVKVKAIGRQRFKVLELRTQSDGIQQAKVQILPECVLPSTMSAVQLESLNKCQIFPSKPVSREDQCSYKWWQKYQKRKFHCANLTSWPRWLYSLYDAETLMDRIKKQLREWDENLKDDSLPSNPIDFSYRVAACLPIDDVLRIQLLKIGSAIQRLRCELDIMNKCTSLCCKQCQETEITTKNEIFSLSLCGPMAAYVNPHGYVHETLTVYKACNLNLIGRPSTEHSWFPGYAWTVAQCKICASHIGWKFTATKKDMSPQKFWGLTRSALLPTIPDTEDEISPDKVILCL
Experiment: log2 fold change of degron read counts, EGFP-low vs EGFP+ sorted cells (limma voom), compound-induced degradation; higher = more compound-induced degradation of the degron-EGFP fusion; degrons are variants of IKZF1/3 zinc finger 2; compound dose not given here
Details: Jurkat, 18 h
Experimental: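 Pooled library of 8380 IKZF3 ZF2 degron mutants (positions 146-167 varied within the IKZF3 130-189 degron; only the varied core is printed, flanks not printed) fused to EGFP with IRES-mCherry, lentivirally expressed in Jurkat cells. mCherry+ cells were treated with one IMiD compound for 18 h (dose not stated) and FACS-sorted into EGFP-low and EGFP+ populations. Degron sequences were counted by NGS, and log2FC (EGFP-low vs EGFP+) was estimated by limma voom over 3 biological replicates.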

[1] = compound: compound 19 (5-tert-butyl-thalidomide)
[2] = compound: compound 22 (5-morpholino-thalidomide)
[3] = compound: compound 33 (diphenyl IMiD analogue)
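Note: pooled lentiviral library of zinc finger degron-EGFP fusions in mCherry-positive Jurkat cells, FACS-sorted after compound exposure, with degron abundance counted by next-generation sequencing.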

Row | Sequence | log2 fold change of degron read counts [1] | log2 fold change of degron read counts [2] | log2 fold change of degron read counts [3] | log2 fold change of degron read counts (compound: thalidomide)
1 | FMCPICGHYFTQKGNLLRHIKL [46F_47M_49P_50I_52G_53H_54Y_55F_67L_, Q9UKT9] | -2.08 | -2.18 | -1.11 | -1.8
2 | FQCDICGAPFTQKGNLLRHIKL [46F_47Q_49D_50I_52G_53A_54P_55F_67L_, Q9UKT9] | 2.56 | 3.14 | 0.968 | 3.35
3 | FFCDICGADFTQKGNLLRHIKL [46F_47F_49D_50I_52G_53A_54D_55F_67L_, Q9UKT9] | -0.121 | -0.935 | -2.01 | -2.27
4 | FWCDICGAPFTQKGNLLRHIKL [46F_47W_49D_50I_52G_53A_54P_55F_67L_, Q9UKT9] | 2.91 | 2.32 | 1.2 | -0.538
5 | FFCDICGAPFTQKGNLLRHIKL [46F_47F_49D_50I_52G_53A_54P_55F_67L_, Q9UKT9] | 3.92 | 3.16 | 1.06 | -0.36
6 | FYCDICGAPFTQKGNLLRHIKL [46F_47Y_49D_50I_52G_53A_54P_55F_67L_, Q9UKT9] | 3.86 | 3.56 | 2.02 | 0.27
7 | FCCDICGAPFTQKGNLLRHIKL [46F_47C_49D_50I_52G_53A_54P_55F_67L_, Q9UKT9] | 2.7 | 2.21 | 0.465 | 0.477
8 | FVCDICGAPFTQKGNLLRHIKL [46F_47V_49D_50I_52G_53A_54P_55F_67L_, Q9UKT9] | 1.63 | 3.29 | 1.93 | 2.61
9 | FMCNICGAVFTQKGNLLRHIKL [46F_47M_49N_50I_52G_53A_54V_55F_67L_, Q9UKT9] | -1.55 | -0.801 | 1.53 | 0.369
10 | FFCEICGHNFTQKGNLLRHIKL [46F_47F_49E_50I_52G_53H_54N_55F_67L_, Q9UKT9] | -2.59 | -3.18 | -2.38 | -2.84
11 | FRCDQCGAHFTQKGNLLRHIKL [46F_47R_49D_50Q_52G_53A_54H_55F_67L_, Q9UKT9] | -2.76 | -2.89 | -2.01 | -2.48
12 | FKCEICGAEFTQKGNLLRHIKL [46F_47K_49E_50I_52G_53A_54E_55F_67L_, Q9UKT9] | -0.284 | -2.59 | -3.54 | -0.121
13 | FCCNICGARFTQKGNLLRHIKL [46F_47C_49N_50I_52G_53A_54R_55F_67L_, Q9UKT9] | 1.4 | 1.76 | 0.552 | 1.57
14 | FRCDICGAPFTQKGNLLRHIKL [46F_47R_49D_50I_52G_53A_54P_55F_67L_, Q9UKT9] | 3.17 | 3.53 | 3.32 | 3.52
15 | FTCDICGAPFTQKGNLLRHIKL [46F_47T_49D_50I_52G_53A_54P_55F_67L_, Q9UKT9] | 2.1 | 2.86 | 1.41 | 1.93
16 | FSCDICGAPFTQKGNLLRHIKL [46F_47S_49D_50I_52G_53A_54P_55F_67L_, Q9UKT9] | 2.36 | 1.62 | 0.275 | 0.668
17 | FACDICGAPFTQKGNLLRHIKL [46F_47A_49D_50I_52G_53A_54P_55F_67L_, Q9UKT9] | 3.46 | 1.66 | -0.501 | 0.383
18 | FNCDICGAPFTQKGNLLRHIKL [46F_47N_49D_50I_52G_53A_54P_55F_67L_, Q9UKT9] | 2.68 | 1.25 | -0.682 | -0.153
19 | FKCDICGAPFTQKGNLLRHIKL [46F_47K_49D_50I_52G_53A_54P_55F_67L_, Q9UKT9] | 1.21 | 0.288 | -1.35 | 1.02
20 | FECDICGAPFTQKGNLLRHIKL [46F_47E_49D_50I_52G_53A_54P_55F_67L_, Q9UKT9] | 1.27 | -1.62 | -0.0281 | 0.305
21 | FGCDICGAPFTQKGNLLRHIKL [46F_47G_49D_50I_52G_53A_54P_55F_67L_, Q9UKT9] | 0.329 | -0.821 | -1.38 | -1.4
22 | FDCDICGAPFTQKGNLLRHIKL [46F_47D_49D_50I_52G_53A_54P_55F_67L_, Q9UKT9] | 0.272 | -1.45 | -1.51 | -0.767
23 | FICDICGAPFTQKGNLLRHIKL [46F_47I_49D_50I_52G_53A_54P_55F_67L_, Q9UKT9] | 1.26 | 3.46 | 2.32 | 2.47
24 | FMCDICGAPFTQKGNLLRHIKL [46F_47M_49D_50I_52G_53A_54P_55F_67L_, Q9UKT9] | 2.71 | 3.25 | 3.03 | 1.89
25 | FLCDICGAPFTQKGNLLRHIKL [46F_47L_49D_50I_52G_53A_54P_55F_67L_, Q9UKT9] | 1.62 | 2.15 | 2.03 | 1.99
